Measured values taken from PubChem BioAssay (EPA / NIEHS).
Active and inactive are the calls of the source. The calls were made as follows: active = hit-call score of the fitted dose curve at least 0.9, where 1 is the maximum; inactive = score below 0.9.

Experiment: APR_HepG2_MitoticArrest_72hr: Apredica 72-hour HepG2 Assay for Mitotic Arrest (AID 2282918)
Conditions: high-content imaging, actives raise or lower the signal
How it was run: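 High-content imaging of fixed human HepG2 cells after 72 h compound exposure (0.39–200 uM, duplicates, 0.5% DMSO); mitotic arrest scored from phospho-histone H3 and nuclear Hoechst staining relative to DMSO.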

Q: With `C[C@]12CCC(=O)C=C1CC[C@@H]1[C@@H]2CC[C@]2(C)C(=O)CC[C@@H]12` as the molecule, how does the outcome read?
A: The outcome was “inactive”.

Q: Which outcome does the source give for `O=S(=O)(O)C(F)(F)C(F)(F)C(F)(F)C(F)(F)C(F)(F)C(F)(F)F` here?
A: The outcome was “inactive”.

Q: For `CCOP(=S)(OCC)SCSC(C)(C)C`, which outcome is on record?
A: Its outcome is “inactive”.

Q: With `O=C(NC(=O)c1cc(F)c(F)cc1Cl)Nc1cc(F)ccc1N1CCC(C(=O)O)CC1` as the molecule, how does the outcome read?
A: The outcome was “inactive”.

Q: For `CC(c1ccc(O)cc1)(c1ccc(O)cc1)c1ccc(O)cc1`, which AC50 is on record?
A: The AC50 was 105 µM (active).

Q: Which AC50 does the source give for `ClC1=C(Cl)[C@]2(Cl)[C@@H]3[C@@H](Cl)[C@H]4O[C@H]4[C@@H]3C1(Cl)C2(Cl)Cl` here?
A: Its AC50 is 51.6 µM (active).

Q: Which outcome does the source give for `Cc1ccccc1[N+](=O)[O-]` here?
A: Its outcome is “inactive”.

Q: Which outcome does the source give for `ClC1=C(Cl)[C@]2(Cl)[C@@H]3[C@H]4C[C@H]([C@@H]5O[C@H]45)[C@@H]3[C@@]1(Cl)C2(Cl)Cl` here?
A: The outcome was “inactive”.

Q: With `Oc1c(Cl)c(Cl)c(Cl)c(Cl)c1Cl` as the molecule, how does the outcome read?
A: The outcome was “inactive”.

Q: Which outcome does the source give for `CCCCCCCCCc1ccc(O)cc1` here?
A: The outcome was “inactive”.

Q: Which outcome does the source give for `O=S(=O)(O)C(F)(F)C(F)(F)C(F)(F)C(F)(F)F` here?
A: The outcome was “inactive”.

Q: Which outcome does the source give for `Cc1cc(-c2ccc(N)c(C)c2)ccc1N` here?
A: The outcome was “inactive”.

Q: Which outcome does the source give for `CC#Cc1cc(C)nc(Nc2ccccc2)n1` here?
A: The outcome was “inactive”.

Q: Which AC50 does the source give for `O=C(O)C(F)(F)C(F)(F)C(F)(F)C(F)(F)C(F)(F)C(F)(F)C(F)(F)C(F)(F)F` here?
A: Its AC50 is 111 µM (active).

Q: For `O=C(O)C(F)(F)C(F)(F)C(F)(F)C(F)(F)C(F)(F)C(F)(F)C(F)(F)C(F)(F)C(F)(F)F`, which AC50 is on record?
A: The AC50 was 98.1 µM (active).

Q: For `CCCCCCCCCC[N+](C)(C)CCCCCCCCCC`, which AC50 is on record?
A: The AC50 was 3.61 µM (active).

Q: Which AC50 does the source give for `CCC(=O)O[C@H]1CC[C@H]2[C@@H]3CCC4=CC(=O)CC[C@]4(C)[C@H]3CC[C@]12C` here?
A: The AC50 was 65 µM (active).

Q: For `COc1ccc(O)c(C(C)(C)C)c1`, which outcome is on record?
A: Its outcome is “inactive”.

Q: For `CC1=C2C[C@H]3[C@@H](CC=C4C[C@@H](O)CC[C@@]43C)[C@@H]2CC[C@]12O[C@@H]1C[C@H](C)CN[C@H]1[C@H]2C`, which AC50 is on record?
A: Its AC50 is 16.5 µM (active).

Q: With `O=C(N[C@H]1CN2CCC1CC2)c1cc2ccoc2cn1` as the molecule, how does the outcome read?
A: The outcome was “inactive”.

Q: For `NS(=O)(=O)C(F)(F)C(F)(F)C(F)(F)C(F)(F)C(F)(F)C(F)(F)C(F)(F)C(F)(F)F`, which AC50 is on record?
A: The AC50 was 77.9 µM (active).

Q: With `Oc1ccc(C(c2ccc(O)cc2)(C(F)(F)F)C(F)(F)F)cc1` as the molecule, how does the outcome read?
A: Its outcome is “inactive”.

Q: For `ClC(Cl)=C(c1ccc(Cl)cc1)c1ccc(Cl)cc1`, which AC50 is on record?
A: Its AC50 is 22.5 µM (active).

Q: With `C[C@]12CCC(=O)C=C1CC[C@@H]1[C@@H]2CC[C@@]2(C)[C@H]1CC[C@]2(C)O` as the molecule, how does the outcome read?
A: Its outcome is “inactive”.

Q: With `CCCN(CCC)N=O` as the molecule, how does the outcome read?
A: The outcome was “inactive”.

Q: Which outcome does the source give for `CC(C)(c1ccccc1)c1ccc(O)cc1` here?
A: Its outcome is “inactive”.

Q: With `Cc1cc2c3c(c1)C(c1ccccc1)=N[C@@H](NC(=O)c1ccncc1)C(=O)N3CC2` as the molecule, how does the outcome read?
A: The outcome was “inactive”.

Q: Which outcome does the source give for `CC(C)(O)C(=O)Nc1ccc([N+](=O)[O-])c(C(F)(F)F)c1` here?
A: The outcome was “inactive”.

Q: With `CCCCCCOC(=O)c1ccccc1C(=O)OCCCCCC` as the molecule, how does the outcome read?
A: The outcome was “inactive”.

Q: For `N#Cc1ccc(N(CC(N)=O)CC(F)(F)F)cc1C(F)(F)F`, which outcome is on record?
A: The outcome was “inactive”.

Q: Which outcome does the source give for `Clc1ccc(Cl)cc1` here?
A: Its outcome is “inactive”.

Q: With `Clc1ccc(C(c2ccccc2Cl)C(Cl)(Cl)Cl)cc1` (stereo not drawn) as the molecule, how does the AC50 read?
A: The AC50 was 50.9 µM (active).

Q: Which outcome does the source give for `c1cc2ccc3cccc4ccc(c1)c2c34` here?
A: Its outcome is “inactive”.
